In article PMC5540273 (PLoS ONE, 2017):
Read-outs that look alike come from different tables or passages of the source.

Tests used:
Settings in all cases: n = 1
[1] = tested on: T1, DRAK1
T1 construct: gene STK17A

[2] = tested on: T2, DRAK2
T2 construct: gene STK17B

[3] = tested on: DYRK1A
[4] = tested on: DYRK1B
[5] = tested on: DYRK2
[6] = tested on: EGFR
[7] = tested on: EIF2AK1
[8] = tested on: EPHA1
[9] = tested on: EPHA2
[10] = tested on: EPHA3
[11] = concentration: 1 μM, replicates: in singlicate
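Further: KINOMEscan kinase panel screen.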

Compound | %Inh [1, 11] [%] | %Inh [2, 11] [%] | %Inh [3, 11] [%] | %Inh [4, 11] [%] | %Inh [5, 11] [%] | %Inh [6, 11] [%] | %Inh [7, 11] [%] | %Inh [8, 11] [%] | %Inh [9, 11] [%] | %Inh [10, 11] [%] | %Inh ([1]; 1 µM) [%] | %Inh ([2]; 1 µM) [%] | %Inh ([3]; 1 µM) [%] | %Inh ([4]; 1 µM) [%] | %Inh ([5]; 1 µM) [%] | %Inh ([6]; 1 µM) [%] | %Inh ([7]; 1 µM) [%] | %Inh ([8]; 1 µM) [%] | %Inh ([9]; 1 µM) [%] | %Inh ([10]; 1 µM) [%]
Cn1ccc2ncnc(Oc3cccc(C(=O)Nc4ccccc4)c3)c21 | 0 | 12 | 2 | 24 | 0 | 0 | 18 | 0 | 0 | 0 |  |  |  |  |  |  |  |  |  | 
Cc1cccc(-c2nc(Nc3cccc(C(N)=O)c3)c3ccccc3n2)n1 [GW876019] | 8 | 28 | 6 | 65 | 34 | 15 | 0 | 57 | 32 | 0 |  |  |  |  |  |  |  |  |  | 
COc1ccc(C2=C(Nc3cccc(C(=O)O)c3)C(=O)NC2=O)cc1 [SB-390765] | 19 | 7 | 9 | 0 | 20 | 0 | 11 | 7 | 9 | 11 |  |  |  |  |  |  |  |  |  | 
Cc1cccc(-c2nc(Nc3ccncc3)c3ccccc3n2)n1 [GW855857] | 2 | 7 | 0 | 27 | 0 | 6 | 0 | 23 | 18 | 0 |  |  |  |  |  |  |  |  |  | 
C[C@@H]1CCCCN1c1cc(-c2ccc3c(N)n[nH]c3c2)nc(N)n1 [GSK2258759] | 96 | 0 | 0 | 0 | 10 | 18 | 0 | 8 | 0 | 7 |  |  |  |  |  |  |  |  |  | 
Cc1ccc(NC(=O)Nc2cccc(C(F)(F)F)c2)cc1 [GSK955403] |  |  |  |  |  |  |  |  |  |  | 15 | 0 | 0 | 0 | 0 | 0 | 0 | 17 | 0 | 0
COc1cccc(-c2cc(-c3c[nH]nc3-c3ccccn3)ccn2)c1 [GW680338] | 0 | 2 | 13 | 14 | 1 | 31 | 2 | 0 | 0 | 11 |  |  |  |  |  |  |  |  |  | 
O=C(Nc1ccc2c(c1)OCO2)NC1CCN(c2ccnc(Nc3ccc(F)cc3)n2)C1 (centres unmarked) [GSK1379724] | 0 | 0 | 27 | 0 | 3 | 0 | 0 | 18 | 16 | 0 |  |  |  |  |  |  |  |  |  | 
Cl.NC(=O)c1cccc(Nc2nccc(Nc3ccc(Oc4cccc(Cl)c4)c(Cl)c3)n2)c1 [GW659008] | 13 | 0 | 5 | 4 | 13 | 96.9 | 0 | 0 | 0 | 5 |  |  |  |  |  |  |  |  |  | 
CCn1c(-c2ccccn2)nc2cnccc21 [SB-736398] | 5 | 8 | 19 | 11 | 0 | 15 | 0 | 21 | 6 | 0 |  |  |  |  |  |  |  |  |  | 
Cc1csc(-c2nc(Nc3ccncc3)c3ccccc3n2)n1 [GW869640] | 10 | 0 | 18 | 0 | 29 | 1 | 14 | 0 | 0 | 30 |  |  |  |  |  |  |  |  |  | 
Cl.O=C(Nc1cccc(-c2nn3ncccc3c2-c2ccnc(Nc3cccnc3)n2)c1)c1c(F)cccc1F [GSK312879] | 1 | 0 | 22 | 18 | 6 | 98.9 | 17 | 4 | 0 | 2 |  |  |  |  |  |  |  |  |  | 
CN(C)CCN(C)C(=O)c1cc(-c2ccncc2)c(-c2ccc(Cl)c(O)c2)o1.Cl.Cl [SB-710397] | 23 | 0 | 9 | 0 | 0 | 30 | 0 | 45 | 5 | 0 |  |  |  |  |  |  |  |  |  | 
Cc1ccc(-c2cc(-c3c[nH]nc3-c3ccccn3)ccn2)cc1 [GW684088] | 12 | 0 | 11 | 6 | 0 | 6 | 0 | 0 | 0 | 49 |  |  |  |  |  |  |  |  |  | 
Cc1ccc(NC(=O)Nc2cccc(Cl)c2)cc1-c1ccc(C(=O)Nc2ccncc2)cc1 [GSK1398468] | 0 | 0 | 1 | 21 | 0 | 24 | 0 | 6 | 3 | 0 |  |  |  |  |  |  |  |  |  | 
COc1cc2nccc(Nc3ccc(NC(=O)c4ccc(C)cc4)c(O)c3)c2cc1OC.Cl [GW440132] | 0 | 0 | 11 | 7 | 18 | 0 | 0 | 17 | 8 | 0 |  |  |  |  |  |  |  |  |  | 

Compound | %Inh [1, 11] [%] | %Inh [2, 11] [%] | %Inh [3, 11] [%] | %Inh [4, 11] [%] | %Inh [5, 11] [%] | %Inh [6, 11] [%] | %Inh [7, 11] [%] | %Inh [8, 11] [%] | %Inh [9, 11] [%] | %Inh [10, 11] [%] | %Inh ([1]; 1 µM) [%] | %Inh ([2]; 1 µM) [%] | %Inh ([3]; 1 µM) [%] | %Inh ([4]; 1 µM) [%] | %Inh ([5]; 1 µM) [%] | %Inh ([6]; 1 µM) [%] | %Inh ([7]; 1 µM) [%] | %Inh ([8]; 1 µM) [%] | %Inh ([9]; 1 µM) [%] | %Inh ([10]; 1 µM) [%]
Cc1cccc(-c2nc(C)cc(Nc3ccncc3)n2)n1 [GSK257997] | 12 | 0 | 6 | 13 | 14 | 30 | 0 | 0 | 9 | 0 |  |  |  |  |  |  |  |  |  | 
Cc1nnc(-c2ccc3occ(-c4ccc(S(C)=O)cc4)c3c2)[nH]1 (centres unmarked) | 26 | 41 | 19 | 7 | 45 | 0 | 0 | 0 | 0 | 0 |  |  |  |  |  |  |  |  |  | 
CS(=O)(=O)c1ccc(-c2nc3n(c2-c2ccncc2)CCC3)cc1 [SKF-105942] | 0 | 0 | 20 | 0 | 5 | 5 | 13 | 1 | 6 | 0 |  |  |  |  |  |  |  |  |  | 
Nc1nc(-c2nccs2)c(-c2ccnc3ccccc23)s1 [GW693542] | 9 | 0 | 20 | 25 | 7 | 26 | 3 | 5 | 3 | 0 |  |  |  |  |  |  |  |  |  | 
Cc1cc(-c2ccc3c(c2)CC[C@@H](N[C@@H](C)c2ccccc2)C3)cnc1N.Cl [GW412617] | 0 | 11 | 19 | 17 | 0 | 31 | 0 | 14 | 14 | 0 |  |  |  |  |  |  |  |  |  | 
Cc1c(Cn2ccn3c(=O)cc(N4CCOCC4)nc23)cccc1C(F)(F)F [GSK2289044] | 0 | 0 | 10 | 21 | 14 | 40 | 2 | 9 | 13 | 27 |  |  |  |  |  |  |  |  |  | 
Cn1cncc1-c1ccc2ncnc(Nc3ccc(OCc4ccccc4)cc3)c2c1 [GW320571] | 6 | 0 | 12 | 3 | 0 | 99.3 | 96.7 | 25 | 17 | 0 |  |  |  |  |  |  |  |  |  | 
Fc1cccc(COc2nnc(-c3ccc4c(c3)CCO4)o2)c1 | 6 | 33 | 44 | 65 | 3 | 6 | 0 | 0 | 0 | 0 |  |  |  |  |  |  |  |  |  | 
COC(=O)c1c(-c2ccccc2)c2cc(OC)ccc2c(=O)n1Cc1ccccc1 | 0 | 22 | 0 | 12 | 0 | 0 | 5 | 0 | 3 | 9 |  |  |  |  |  |  |  |  |  | 
Cn1ccc2ncnc(Oc3ccc(NC(=O)Nc4ccccc4)cc3)c21 | 0 | 0 | 6 | 40 | 0 | 3 | 22 | 7 | 0 | 0 |  |  |  |  |  |  |  |  |  | 
O=C(O)COc1ncnc2cc(-c3ccc4[nH]ncc4c3)sc12 |  |  | 67 | 41 | 66 | 0 | 0 | 15 | 10 | 10 | 83 | 99.3 |  |  |  |  |  |  |  | 
Fc1cc(Cl)ccc1Nc1ccnc2cc(-c3ccc(CN4CCCCC4)o3)ccc12 [GW560116] | 33 | 0 | 0 | 0 | 9 | 27 | 0 | 43 | 6 | 33 |  |  |  |  |  |  |  |  |  | 
COc1cc2ncn(-c3cc(OCC4CCCO4)c(C(N)=O)s3)c2cc1OC (centres unmarked) [GSK204607] | 0 | 0 | 0 | 0 | 14 | 20 | 0 | 3 | 10 | 16 |  |  |  |  |  |  |  |  |  | 
COc1ccc(Nc2nccc(NCCNC(=O)Nc3ccccc3F)n2)cc1 [GSK1379901] | 2 | 0 | 19 | 0 | 6 | 20 | 10 | 33 | 25 | 0 |  |  |  |  |  |  |  |  |  | 
CC(C)(C)c1ccc(C(=O)Nc2cn3cc(Cl)ccc3n2)cc1 | 5 | 20 | 47 | 65 | 0 | 0 | 0 | 0 | 0 | 65 |  |  |  |  |  |  |  |  |  | 
COC(=O)c1c(-c2ccccc2)c2cc(C(=O)O)ccc2c(=O)n1Cc1ccccc1 | 0 | 0 | 7 | 32 | 0 | 0 | 0 | 0 | 3 | 15 |  |  |  |  |  |  |  |  |  | 
